From the supplement of paper PMC10849652
About 8,800 targets were measured; listed, in parts, are those with a hit and a random draw of the rest. About 0.5% of all pairs of compound and target were hits.

Tests used:
Assay in all cases: log2 fold change, soluble protein after heating vs DMSO (PISA); higher = thermal stabilisation; K562 lysate, 10 uM; active = over 0.2 and 3.5 SD of the protein, either way, in both replicates (recomputed)
[1] = compound: C#Cc1cccc(Nc2ncnc3cc(OCCOC)c(OCCOC)cc23)c1 [erlotinib]
Procedure, shortened: (§1)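 Pellets of K562 cells were dounce-homogenised in PBS pH 7.4 with 1 mM MgCl2, and the crude extract was held at 1 mg/mL protein for a 30 min treatment with 10 μM compound. Aliquots were heated for 3 min over 48°C-58°C and pooled before NP-40 was added to 0.5% at 4°C. The supernatant from 21,000xg for 90 min was quantified by TMTpro 16plex LC-MS/MS with channel sums equalised. Values are reported from duplicates as log-two fold change in thermal stability relative to solvent controls.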

[2] = compound: C1=CC(=CC=C1C2=NC3=C(N2)C=C(C=C3)C(=O)N)OC4=CC=C(C=C4)Cl
Procedure, shortened: as §1

[3] = compound: C1=CC=C(C=C1)C2=NC(=C(N2)C3=CC=NC=C3)C4=CC(=C(C=C4)Cl)O
Procedure, shortened: as §1

[4] = compound: C1COCCN1CCN2C3=CC=CC=C3N=C2NC(=O)C4=CC(=CC=C4)[N+](=O)[O-] [IRAK-1-4 Inhibitor I]
Procedure, shortened: as §1

[5] = compound: CC(=O)c1cnc2ccc(-c3cc(Cl)c(O)c(Cl)c3)nc2c1N[C@H]1CC[C@H](CN(C)C)CC1
Procedure, shortened: as §1

[6] = compound: CC(C)(C)Cn1c(N)nc2ccc(-c3[nH]c(C(C)(C)C)nc3-c3ccc(F)cc3)nc21 [ralimetinib]
Procedure, shortened: as §1

[7] = compound: CC(C)(O)CC(=O)NCCn1ccc2ncnc(Nc3ccc(Oc4cccc(C(F)(F)F)c4)c(Cl)c3)c21
Procedure, shortened: as §1

[8] = compound: CC(C)C1=C2N=C(C=C(N2N=C1)NCC3=CC=CC=C3)NCCCCCCN
Procedure, shortened: as §1

[9] = compound: CC1=C(C(CC(=O)N1)C2=CC=C(C=C2)C(F)(F)F)C(=O)NC3=C(C=C4C(=C3)C=NN4)F
Procedure, shortened: as §1

[10] = compound: CC1=C(C2=C(C=C1)C(=O)C3=CC=CC=C3N2CCCN)C
Procedure, shortened: as §1

[11] = compound: CC1=C(C=C(C=C1)NC(=O)C2=CC(=CC=C2)C(C)(C)C#N)NC3=CC4=C(C=C3)N=CN(C4=O)C
Procedure, shortened: as §1

[12] = compound: CC1=C(C=C(C=C1)NC(=O)C2=CC(=CC=C2)N(C)C)NC(=O)C3=CC=C(C=C3)O
Procedure, shortened: as §1

[13] = compound: CC1=CC=C(C=C1)SC2=C3C=C(SC3=CN=C2)C(=O)N
Procedure, shortened: as §1

[14] = compound: C1CCN(C1)C(=O)NC2=CC=CC(=C2)NC3=NC=C(C(=N3)NCCC4=CN=CN4)Br
Procedure, shortened: as §1

[15] = compound: C1CN(CCC1(CC2=CC=C(C=C2)Cl)N)C3=NC=NC4=C3C=CN4
Procedure, shortened: as §1

[16] = compound: C1=CC2=NC=CN=C2C=C1/C=C/3\C(=O)NC(=O)S3
Procedure, shortened: as §1

[17] = compound: C=CC(=O)N1CCC[C@@H](n2nc(-c3ccc(Oc4ccccc4)cc3)c3c(N)ncnc32)C1 [ibrutinib]
Procedure, shortened: as §1

[18] = compound: C/C(=N\NC(=O)C1=CC(=CC=C1)S(=O)(=O)N2CCOCC2)/C3=C(C=CC(=C3)Cl)O
Procedure, shortened: as §1

[19] = compound: C1=CC2=C(C=CC(=C2)/C=C\3/C(=O)NC(=NCC4=CC=CS4)S3)N=C1
Procedure, shortened: as §1

[20] = compound: C1=CC=C2C(=C1)C3=NNC4=CC=CC(=C43)C2=O
Procedure, shortened: as §1

Measured: log2 fold change

FMNL2 isoform 3 (UniProt Q96PY5)
Chain of UniProt Q96PY5 (Q96PY5 whole entry, looked up): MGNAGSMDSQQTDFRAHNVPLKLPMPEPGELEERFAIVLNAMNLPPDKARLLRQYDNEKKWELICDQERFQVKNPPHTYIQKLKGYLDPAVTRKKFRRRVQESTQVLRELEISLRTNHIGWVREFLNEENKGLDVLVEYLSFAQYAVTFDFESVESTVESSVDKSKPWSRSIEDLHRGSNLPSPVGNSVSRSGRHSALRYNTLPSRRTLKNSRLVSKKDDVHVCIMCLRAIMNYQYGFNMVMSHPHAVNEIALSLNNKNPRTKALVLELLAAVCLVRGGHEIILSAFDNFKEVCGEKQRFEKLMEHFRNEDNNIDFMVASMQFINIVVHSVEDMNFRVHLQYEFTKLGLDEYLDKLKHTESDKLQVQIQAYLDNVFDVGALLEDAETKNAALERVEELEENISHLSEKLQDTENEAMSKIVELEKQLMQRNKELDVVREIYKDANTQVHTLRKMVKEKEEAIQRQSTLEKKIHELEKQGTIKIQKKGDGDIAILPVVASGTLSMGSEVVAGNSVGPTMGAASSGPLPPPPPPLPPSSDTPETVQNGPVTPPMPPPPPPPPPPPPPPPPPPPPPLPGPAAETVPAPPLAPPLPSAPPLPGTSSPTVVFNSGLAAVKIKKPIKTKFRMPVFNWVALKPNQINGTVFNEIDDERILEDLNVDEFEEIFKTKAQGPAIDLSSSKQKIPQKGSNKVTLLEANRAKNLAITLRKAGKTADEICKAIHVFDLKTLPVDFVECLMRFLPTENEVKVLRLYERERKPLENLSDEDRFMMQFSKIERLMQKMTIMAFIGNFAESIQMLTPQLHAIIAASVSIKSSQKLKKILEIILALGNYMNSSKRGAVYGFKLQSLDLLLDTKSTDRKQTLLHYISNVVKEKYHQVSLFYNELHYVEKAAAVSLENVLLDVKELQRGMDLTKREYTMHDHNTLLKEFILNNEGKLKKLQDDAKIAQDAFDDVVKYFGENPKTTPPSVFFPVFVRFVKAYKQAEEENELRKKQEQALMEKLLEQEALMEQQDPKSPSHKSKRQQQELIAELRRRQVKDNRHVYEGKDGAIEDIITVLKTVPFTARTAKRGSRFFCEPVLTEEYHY
inactive: [1] -0.02 | [2] -0.064 | [3] 0.083 | [4] -0.092 | [5] -0.048 | [6] -0.02 | [7] 0.185 | [8] 0.065 | [9] -0.056 | [10] 0.071 | [11] 0.116 | [12] 0.048 | [13] -0.003

EIF2B5, A0A3B3ITK8
inactive: [5] 0.015 | [9] 0.037 | [13] -0.104

FAT1 (UniProt Q14517)
inactive: [1] -0.004 | [2] 0.006 | [3] 0.126 | [14] -0.119 | [15] 0.128 | [4] -0.053 | [5] -0.109 | [6] -0.034 | [7] -0.016 | [8] -0.05 | [11] 0.188 | [12] 0.024 | [13] -0.105

GBA2 (UniProt Q9HCG7)
inactive: [1] -0.088 | [2] 0.063 | [16] 0.035 | [3] -0.055 | [14] 0.007 | [15] 0.041 | [4] 0.01 | [17] -0.071 | [5] -0.046 | [6] 0.082 | [7] -0.097 | [8] 0.042 | [9] -0.037 | [10] 0.077 | [11] 0.004 | [12] 0.08 | [13] 0.021

EPS8L2 (UniProt Q9H6S3)
inactive: [1] 0.082 | [2] 0.009 | [16] 0.037 | [3] 0.133 | [14] -0.108 | [15] 0.055 | [4] -0.086 | [17] -0.041 | [5] -0.026 | [6] -0.028 | [7] -0.021 | [8] 0.002 | [9] 0.031 | [10] -0.002 | [11] -0.054 | [12] -0.084 | [13] 0.015

DUSP22 isoform 2 (UniProt Q9NRW4)
Chain of UniProt Q9NRW4 (Q9NRW4 whole entry, looked up): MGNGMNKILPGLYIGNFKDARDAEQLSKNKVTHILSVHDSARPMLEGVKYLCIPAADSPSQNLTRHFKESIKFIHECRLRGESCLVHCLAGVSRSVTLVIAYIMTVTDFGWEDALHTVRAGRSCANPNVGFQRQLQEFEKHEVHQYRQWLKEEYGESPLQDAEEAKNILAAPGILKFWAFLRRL
inactive: [1] -0.016 | [18] 0.157 | [2] 0.007 | [19] 0.075 | [16] 0.051 | [3] 0.035 | [20] 0.143 | [4] -0.028 | [17] -0.059 | [5] 0.043 | [6] 0.007 | [7] 0.02 | [8] -0.092 | [9] 0.177 | [10] -0.046 | [12] 0.081 | [13] 0.007

EXO5 (UniProt Q9H790)
Chain of UniProt Q9H790 (Q9H790 whole entry, looked up): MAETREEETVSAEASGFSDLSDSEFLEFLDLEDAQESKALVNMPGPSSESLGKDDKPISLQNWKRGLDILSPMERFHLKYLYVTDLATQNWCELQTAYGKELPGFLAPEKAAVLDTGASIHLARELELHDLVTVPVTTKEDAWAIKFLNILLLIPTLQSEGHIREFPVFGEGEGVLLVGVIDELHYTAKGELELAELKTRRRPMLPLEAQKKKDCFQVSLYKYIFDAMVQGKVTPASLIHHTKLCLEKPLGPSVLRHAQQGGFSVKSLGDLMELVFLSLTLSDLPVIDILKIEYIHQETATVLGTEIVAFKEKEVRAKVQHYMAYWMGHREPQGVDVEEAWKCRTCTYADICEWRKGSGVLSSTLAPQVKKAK
inactive: [1] 0.279 | [2] 0.012 | [16] -0.226 | [3] 0.085 | [4] -0.028 | [17] 0.111 | [6] 0.018 | [7] -0.126 | [8] -0.025 | [11] 0.217 | [12] -0.067

EHHADH (UniProt Q08426)
Chain of UniProt Q08426 (Q08426 whole entry, looked up): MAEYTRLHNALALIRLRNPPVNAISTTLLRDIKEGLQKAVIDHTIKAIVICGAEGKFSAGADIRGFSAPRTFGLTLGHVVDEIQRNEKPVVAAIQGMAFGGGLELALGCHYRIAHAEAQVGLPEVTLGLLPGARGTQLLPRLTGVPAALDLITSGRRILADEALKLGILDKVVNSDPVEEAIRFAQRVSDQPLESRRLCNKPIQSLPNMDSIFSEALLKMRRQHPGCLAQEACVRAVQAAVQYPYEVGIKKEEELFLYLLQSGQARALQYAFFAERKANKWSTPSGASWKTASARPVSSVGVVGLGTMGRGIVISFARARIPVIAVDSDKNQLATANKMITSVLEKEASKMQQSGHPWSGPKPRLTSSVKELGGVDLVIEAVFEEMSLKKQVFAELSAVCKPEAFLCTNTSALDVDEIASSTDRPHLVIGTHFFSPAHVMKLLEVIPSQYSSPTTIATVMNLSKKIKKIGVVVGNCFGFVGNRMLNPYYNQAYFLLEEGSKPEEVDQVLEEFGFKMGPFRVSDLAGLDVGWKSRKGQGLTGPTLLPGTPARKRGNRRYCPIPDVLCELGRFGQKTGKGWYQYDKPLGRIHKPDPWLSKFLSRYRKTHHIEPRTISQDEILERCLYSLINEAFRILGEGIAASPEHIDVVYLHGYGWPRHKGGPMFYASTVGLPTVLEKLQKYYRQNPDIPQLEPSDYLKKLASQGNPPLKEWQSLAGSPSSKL
inactive: [1] -0.05 | [2] 0.08 | [16] -0.029 | [3] 0.007 | [14] 0.045 | [15] -0.106 | [4] -0.09 | [17] 0.059 | [5] -0.023 | [6] 0.021 | [7] -0.084 | [8] -0.016 | [9] -0.003 | [10] 0.128 | [11] -0.027 | [12] 0.031 | [13] 0.008

FAM76B (UniProt Q5HYJ3)
Chain of UniProt Q5HYJ3 (Q5HYJ3 whole entry, looked up): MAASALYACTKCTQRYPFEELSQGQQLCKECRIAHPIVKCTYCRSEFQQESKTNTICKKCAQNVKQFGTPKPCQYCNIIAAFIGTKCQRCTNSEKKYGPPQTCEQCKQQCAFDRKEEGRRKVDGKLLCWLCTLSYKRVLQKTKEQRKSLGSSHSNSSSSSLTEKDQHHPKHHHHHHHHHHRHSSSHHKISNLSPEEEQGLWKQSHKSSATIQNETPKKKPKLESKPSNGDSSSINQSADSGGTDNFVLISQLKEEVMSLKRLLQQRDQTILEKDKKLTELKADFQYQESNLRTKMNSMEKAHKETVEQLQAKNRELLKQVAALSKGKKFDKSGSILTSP
inactive: [1] -0.027 | [18] -0.35 | [2] -0.016 | [19] -0.137 | [3] -0.053 | [20] 0.046 | [14] -0.019 | [15] 0.061 | [4] -0.008 | [5] -0.025 | [6] -0.005 | [7] -0.01 | [8] -0.06 | [9] -0.012 | [10] -0.02 | [11] 0.023 | [12] -0.002 | [13] -0.011

EID1 (UniProt Q9Y6B2)
Chain of UniProt Q9Y6B2 (Q9Y6B2 whole entry, looked up): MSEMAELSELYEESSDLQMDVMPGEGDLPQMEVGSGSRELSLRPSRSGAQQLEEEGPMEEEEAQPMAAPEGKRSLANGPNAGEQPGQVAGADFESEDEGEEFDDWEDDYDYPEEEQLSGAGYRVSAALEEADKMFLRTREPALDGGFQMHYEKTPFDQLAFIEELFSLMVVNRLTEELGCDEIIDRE
inactive: [1] 0.089 | [2] -0.172 | [3] 0.096 | [14] 0.064 | [15] 0.091 | [4] 0.044 | [6] -0.06 | [7] -0.042 | [8] -0.173 | [9] 0.05 | [10] -0.116 | [12] -0.008

FNDC3A (UniProt Q9Y2H6)
inactive: [1] 0.198 | [2] 0.024 | [3] -0.112 | [4] 0.04 | [6] 0.118 | [7] -0.207 | [8] -0.093 | [9] 0.31 | [11] 0.027 | [12] 0.113

GDE1 (UniProt Q9NZC3)
Chain of UniProt Q9NZC3 (Q9NZC3 whole entry, looked up): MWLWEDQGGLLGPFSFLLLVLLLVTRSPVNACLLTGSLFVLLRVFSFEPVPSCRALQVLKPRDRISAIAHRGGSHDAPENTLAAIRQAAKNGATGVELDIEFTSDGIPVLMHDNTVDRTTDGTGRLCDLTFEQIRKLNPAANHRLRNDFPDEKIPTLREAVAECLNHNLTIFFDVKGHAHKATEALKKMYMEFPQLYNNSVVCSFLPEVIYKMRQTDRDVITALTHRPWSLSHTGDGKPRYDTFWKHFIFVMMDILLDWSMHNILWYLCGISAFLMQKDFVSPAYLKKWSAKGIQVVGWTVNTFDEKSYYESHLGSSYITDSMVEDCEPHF
inactive: [1] 0.042 | [2] 0.02 | [16] -0.032 | [3] 0.097 | [14] 0.05 | [15] 0.027 | [4] -0.01 | [17] -0.047 | [5] -0.017 | [6] 0.067 | [7] 0.026 | [8] 0.025 | [10] -0.038 | [11] -0.036 | [12] -0.122 | [13] -0.014

FAM111A (UniProt Q96PZ2)
inactive: [1] -0.025 | [18] -0.04 | [2] -0.01 | [19] 0.002 | [3] -0.088 | [20] -0.088 | [14] 0.046 | [15] 0.022 | [4] -0.088 | [5] 0.171 | [6] 0.116 | [7] 0.083 | [8] 0.125 | [10] -0.106 | [11] -0.093 | [12] 0.022 | [13] -0.244

DST isoform 3 (UniProt Q03001)
inactive: [1] 0.005 | [2] 0.181 | [16] -0.085 | [14] -0.034 | [15] -0.043 | [17] 0.005 | [8] -0.01

DTL (UniProt Q9NZJ0)
inactive: [1] 0.106 | [18] -0.053 | [2] 0.012 | [19] 0.067 | [16] -0.029 | [3] -0.002 | [20] -0.072 | [4] 0.006 | [17] 0.012 | [6] 0.037 | [7] -0.024 | [8] -0.05 | [9] 0.041 | [10] -0.104 | [11] 0.071 | [12] -0.037

ERG28 (UniProt Q9UKR5)
Chain of UniProt Q9UKR5 (Q9UKR5 whole entry, looked up): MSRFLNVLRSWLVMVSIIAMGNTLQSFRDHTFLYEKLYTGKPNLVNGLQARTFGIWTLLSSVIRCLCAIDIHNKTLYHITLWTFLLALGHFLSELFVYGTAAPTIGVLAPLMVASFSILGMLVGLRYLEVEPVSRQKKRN
inactive: [16] -0.015 | [14] 0.072 | [15] -0.066 | [17] 0.064 | [5] -0.045 | [10] 0.059 | [13] -0.004

FBRSL1, A0A3B3IRR3
active: [11] -0.381
inactive: [1] -0.014 | [18] -0.021 | [2] 0.042 | [19] -0.03 | [16] 0 | [3] -0.028 | [20] -0.199 | [14] 0.043 | [15] -0.015 | [4] -0.024 | [17] 0.072 | [6] 0.027 | [7] 0.008 | [8] -0.075 | [9] -0.01 | [10] 0.183 | [12] 0.012

ETFRF1 (UniProt Q6IPR1)
Chain of UniProt Q6IPR1 (Q6IPR1 whole entry, looked up): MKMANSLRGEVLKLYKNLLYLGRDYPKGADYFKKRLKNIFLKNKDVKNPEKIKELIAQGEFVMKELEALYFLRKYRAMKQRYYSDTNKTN
inactive: [1] -0.032 | [18] -0.008 | [2] -0.048 | [19] 0.083 | [16] -0.064 | [3] -0.038 | [20] -0.063 | [4] -0.002 | [17] 0.062 | [5] 0.028 | [6] -0.005 | [7] -0.044 | [8] -0.006 | [9] 0.049 | [10] -0.018 | [11] -0.071 | [12] 0.136 | [13] -0.02

EWSR1 (UniProt H7BY36)
inactive: [18] -0.711 | [19] -0.346 | [16] 0.111 | [3] -0.208 | [20] -0.428 | [14] -0.011 | [15] -0.035 | [4] -0.074 | [17] -0.288 | [6] -0.073 | [7] -0.052 | [10] -0.126 | [11] 0.071 | [12] 0.39

EIF3I (UniProt Q5TFK1)
inactive: [5] 0.266 | [9] -0.661 | [13] -0.059

EPB41 isoform 4 (UniProt P11171)
Chain of UniProt P11171 (P11171 whole entry, looked up): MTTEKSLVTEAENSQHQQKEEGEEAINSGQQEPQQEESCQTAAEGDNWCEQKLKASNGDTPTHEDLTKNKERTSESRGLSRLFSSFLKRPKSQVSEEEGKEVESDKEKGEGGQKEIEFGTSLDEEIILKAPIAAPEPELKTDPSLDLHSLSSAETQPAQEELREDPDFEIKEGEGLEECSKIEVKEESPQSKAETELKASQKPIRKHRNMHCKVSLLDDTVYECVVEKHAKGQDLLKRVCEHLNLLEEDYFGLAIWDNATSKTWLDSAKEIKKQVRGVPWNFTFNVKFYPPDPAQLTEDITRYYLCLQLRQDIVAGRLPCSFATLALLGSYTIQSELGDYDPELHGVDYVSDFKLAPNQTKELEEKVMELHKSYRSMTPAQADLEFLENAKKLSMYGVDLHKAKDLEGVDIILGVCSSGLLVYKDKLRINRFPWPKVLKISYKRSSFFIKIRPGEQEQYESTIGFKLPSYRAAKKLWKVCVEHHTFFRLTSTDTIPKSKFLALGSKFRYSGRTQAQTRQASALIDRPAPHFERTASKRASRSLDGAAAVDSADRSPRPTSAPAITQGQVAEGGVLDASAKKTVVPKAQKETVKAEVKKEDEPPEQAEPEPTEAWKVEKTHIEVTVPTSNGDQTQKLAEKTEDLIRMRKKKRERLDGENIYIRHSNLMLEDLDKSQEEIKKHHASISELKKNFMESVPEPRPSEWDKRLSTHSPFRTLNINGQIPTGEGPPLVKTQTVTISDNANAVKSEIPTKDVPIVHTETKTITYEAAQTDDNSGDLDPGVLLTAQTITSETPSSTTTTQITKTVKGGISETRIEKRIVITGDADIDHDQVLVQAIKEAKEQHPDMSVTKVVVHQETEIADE
inactive: [1] -0.128 | [2] -0.054 | [3] -0.012 | [4] 0.002 | [5] 0.048 | [6] -0.056 | [7] -0.018 | [8] 0.148 | [9] -0.012 | [11] 0.042 | [12] -0.001 | [13] -0.004

EPB41, A0A2R8Y783
inactive: [18] -0.136 | [19] 0.09 | [16] -0.058 | [20] 0.017 | [14] -0.001 | [15] 0.346 | [17] 0.196 | [5] 0.093 | [10] 0.057 | [13] 0.034

GART (UniProt C9JZG2)
inactive: [16] 0.092 | [3] 0.007 | [14] -0.025 | [15] -0.011 | [4] 0.078 | [17] -0.062 | [5] 0.037 | [6] 0.069 | [7] -0.068 | [9] -0.114 | [11] 0.083 | [12] -0.052 | [13] 0.022

ELAVL4 (UniProt P26378)
Chain of UniProt P26378 (P26378 whole entry, looked up): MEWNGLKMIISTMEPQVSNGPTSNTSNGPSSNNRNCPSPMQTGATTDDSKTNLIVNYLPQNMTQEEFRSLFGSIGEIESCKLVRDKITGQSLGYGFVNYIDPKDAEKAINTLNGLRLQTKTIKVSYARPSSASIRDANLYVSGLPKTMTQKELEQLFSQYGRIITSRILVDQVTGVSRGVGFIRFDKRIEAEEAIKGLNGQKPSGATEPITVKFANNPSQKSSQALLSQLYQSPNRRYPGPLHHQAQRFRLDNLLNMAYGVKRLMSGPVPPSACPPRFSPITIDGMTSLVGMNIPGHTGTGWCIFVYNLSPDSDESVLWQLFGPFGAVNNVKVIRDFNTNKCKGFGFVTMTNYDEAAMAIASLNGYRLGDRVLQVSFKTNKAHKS
inactive: [1] 0.073 | [18] 0.047 | [2] -0.063 | [19] -0.047 | [3] 0.015 | [20] 0.002 | [14] 0.029 | [15] 0.036 | [4] -0.012 | [5] -0.04 | [6] 0.065 | [7] 0.064 | [8] 0.026 | [9] -0.061 | [10] -0.01 | [11] -0.005 | [12] -0.026 | [13] 0.073

GAPVD1 (UniProt Q14C86)
inactive: [16] -0.016 | [17] 0.086 | [5] 0.317 | [13] -0.666

FTSJ1 isoform 2 (UniProt Q9UET6)
inactive: [18] -0.149 | [19] 0.055 | [20] -0.039 | [14] 0.051 | [15] 0.059 | [5] 0.026 | [13] 0.001
